Reference: PubChem BioAssay (NCI)
Compounds without any hit were thinned out: in the full panel of roughly 83,000, 20% have a hit.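 Cells were grown in 96-well plates and exposed to the test compound at a single concentration for 48 hours; results are reported as percent growth, with values below 10 considered active.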 Values without a mark were called inactive. The source made the active and inactive calls.

tested on: LOX IMVI melanoma; experiment: NCI-60 one-dose screen, 48 h (100 = growth as untreated, 0 = no growth, -100 = all killed); conditions: 10 µM unless noted

Structure (SMILES)	growth
C[C@]12CC[C@@H]3c4ccc(Oc5nc(N6CC6)nc(N6CC6)n5)cc4CC[C@H]3[C@@H]1CCC2=O	-63.1% (active)
CC(=O)Nc1ccc(NC(=O)c2ccc([As](O)O)cc2)cc1	76.4%
CCC(C)(C)[C@H](NC(=O)[C@H]1CCCCN1C)C(=O)N(C)[C@H](C[C@@H](OC(C)=O)c1nc(C(=O)N[C@@H](Cc2ccccc2)C[C@H](C)C(=O)O)cs1)C(C)C	16.1%

tested on: SK-MEL-28 melanoma; experiment: as above; conditions: 10 µM unless noted

Structure (SMILES)	growth
CC1=C(CNO)C2=C(C)C3(CC3)[C@@](C)(O)C(=O)C2=C1	50.2%
COc1ccc(O)c(CNC(=O)CN2CCCC2=O)c1	99.4%
CN1CCCCC1C(C)(O)c1ccccc1 (stereo not given)	105%
COC(=O)CC[C@H](Cc1ccccc1)NC(=O)c1csc([C@@H](C[C@H](C(C)C)N(C)C(=O)[C@@H](NC(=O)[C@H]2CCCCN2C)C(C)C)OC(C)=O)n1	77.3%
COc1ccc(N(CC(=O)NCCC[Te]c2ccccc2)C(=O)CNC(=O)OC(C)(C)C)cc1	105%
COC(=O)[C@@H](C)C[C@H](Cc1ccccc1)NC(=O)c1csc([C@@H](C[C@H](C(C)C)N(C)C(=O)[C@@H](NC(=O)[C@H]2CCCCN2C)C(C)C)OC(C)=O)n1	39.2%
COC1OC(CO)C(O)C(O)[CH]1[Hg][O]C(C)=O (stereo not given)	97.5%
CC12CC=CCC1CCC1C2CCC2(C)C(c3ccc(=O)oc3)CCC12O (stereo not given)	-33.8% (active)
O=C1C2CC=CCC2C(=O)N1SC(Cl)(Cl)Cl (stereo not given)	132%
CCOC(=O)[C@@H](C)C[C@H](Cc1ccccc1)NC(=O)c1nc([C@@H](C[C@H](C(C)C)N(C)C(=O)[C@@H](NC(=O)[C@H]2CCCCN2C)C(C)C)OC(C)=O)sc1CCOCc1ccccc1	-23.7% (active)
COP(=S)(N1CC1)N1CC1	114%
COC(=O)[C@@H](C)C[C@H](Cc1ccccc1)NC(=O)c1nc([C@@H](C[C@H](C(C)C)N(C)C(=O)[C@@H](NC(=O)[C@H]2CCCCN2C)C(C)C)OC(C)=O)sc1C(C)C	49.1%
COC(=O)[C@@]1(O)C[C@H]2O[C@]1(C)n1c3ccccc3c3c4c(c5c6ccccc6n2c5c31)C(=O)NC4	-58.9% (active)
N/C(=N\N=C\c1ccc(-c2ccccc2)cc1)N[N+](=O)[O-]	54%
COc1ccc([As]=[As]c2ccc(OC)c(NCS(=O)(=O)O)c2)cc1NCS(=O)(=O)O (stereo not given)	0.0807% (active)
C1CCC([PH+](C2CCCCC2)C2CCCCC2[PH+](C2CCCCC2)C2CCCCC2)CC1.O=C(C1[CH-]CCCC1)C1CCCC[N-]1.[Au] (stereo not given)	-69.5% (active)
O=P1(NCCCl)OCCCN1CCCl (stereo not given)	116%
O=C([O][Hg][c]1ccccc1)c1ccccc1	-61.1% (active)
CC(CO)NC1CCCCC1 (stereo not given)	114%

Structure (SMILES)	growth
C[C@@]12CC=C3c4nc(Nc5cccc(O)c5)sc4CC[C@]3(C)[C@H]1CC[C@]1(C)C(=O)CC[C@@H]21	41.2%
COC(=O)[C@@H](C)C[C@H](Cc1ccccc1)NC(=O)c1csc([C@@H](C[C@H](C(C)C)N(C)C(=O)[C@@H](NC(=O)[C@H]2CCCCN2C)c2ccc(F)cc2)OC(C)=O)n1	49.6%
OCCCCCNC1CCCCC1	95%
COc1cc(/C=C/[N+](=O)[O-])c([N+](=O)[O-])cc1OC	38.4%
NC(CCl)CCl	98.3%
O=[N+]([O-])CC(c1ccccc1Cl)c1c(-c2ccccc2)[nH]c2ccccc12 (stereo not given)	61.4%
C#Cc1ccc2c(c1)C(c1ccccc1)=NCC(=O)N2C	59.1%
CN(C)C(=O)Oc1ccccc1	111%
OCCNC(Cc1ccccc1)c1ccc2c(c1)OCO2 (stereo not given)	109%
Nc1ccc2c(c1)Cc1cc(Br)ccc1-2	116%
C#Cc1ccc2c(c1)C(c1ccccc1F)=NCC(=O)N2C	63.8%
O=C([O][Hg][CH2]C1OCCOC1[CH2][Hg][O]C(=O)c1ccccc1)c1ccccc1 (stereo not given)	-96.7% (active)
C[C@@H]1O[C@@H](O[C@H]2C[C@@H](O)[C@]3(CO)C4C(CC[C@]3(O)C2)[C@@]2(O)CC[C@H](C3=CC(=O)OC3)[C@@]2(C)C[C@H]4O)[C@H](O)[C@H](O)[C@H]1O (stereo not given in full)	-87.6% (active)
CC1=C(CN)C2=C(C)C3(CC3)[C@@](C)(O)C(=O)C2=C1	94.8%
COC(C(=O)[C@@H](O)[C@@H](C)O)[C@@H]1Cc2cc3cc(O[C@H]4C[C@@H](O[C@H]5C[C@@H](O)[C@H](O)C(C)O5)[C@H](O)C(C)O4)c(C)c(O)c3c(O)c2C(=O)[C@H]1O[C@H]1C[C@@H](O[C@H]2C[C@@H](O[C@H]3C[C@@H](O)[C@@H](O)C(C)O3)[C@@H](O)C(C)O2)[C@H](O)C(C)O1 (stereo not given in full)	-9.88% (active)
C[C@]12CC[C@@H]3c4ccc(Oc5nc(N6CC6)nc(N6CC6)n5)cc4CC[C@H]3[C@@H]1CCC2=O	63.5%
CC(=O)Nc1ccc(NC(=O)c2ccc([As](O)O)cc2)cc1	118%
CCC(C)(C)[C@H](NC(=O)[C@H]1CCCCN1C)C(=O)N(C)[C@H](C[C@@H](OC(C)=O)c1nc(C(=O)N[C@@H](Cc2ccccc2)C[C@H](C)C(=O)O)cs1)C(C)C	44.6%
